Compound activity from PubChem BioAssay.
CYP2C19 inh – blockers of cytochrome P450 2C19 activity – biochemical, luminescence, ADME assay, primary screen; inhibition, % at 5 µM; P33261; CYP2C19 Supersomes, luciferin-H EGE luminescence, 30 min; 96,000 tested, 21% active; AID 778, 2007;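 active = CYP2C19 inhibition above a set limit at 5 µM in the primary screen, cut at about 50% in these data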;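 also: plate controls were negative control wells for no effect and 2.5 mM tranylcypromine positive control for full effect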
Target sequence (P33261 whole entry, looked up): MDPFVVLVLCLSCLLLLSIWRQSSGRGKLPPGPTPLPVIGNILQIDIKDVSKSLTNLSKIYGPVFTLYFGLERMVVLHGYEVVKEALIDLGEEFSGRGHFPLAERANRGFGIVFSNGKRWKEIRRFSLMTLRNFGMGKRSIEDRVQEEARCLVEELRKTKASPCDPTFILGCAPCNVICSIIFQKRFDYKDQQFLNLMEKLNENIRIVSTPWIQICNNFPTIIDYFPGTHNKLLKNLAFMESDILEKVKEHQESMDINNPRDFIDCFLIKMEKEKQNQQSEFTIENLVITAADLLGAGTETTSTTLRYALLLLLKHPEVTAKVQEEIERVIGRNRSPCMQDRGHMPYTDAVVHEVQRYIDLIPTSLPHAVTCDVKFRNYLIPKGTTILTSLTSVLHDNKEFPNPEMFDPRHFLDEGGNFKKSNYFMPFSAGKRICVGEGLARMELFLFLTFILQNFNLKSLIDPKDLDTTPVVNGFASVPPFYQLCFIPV
CYP2C19 act – human CYP2C19 activators, primary screen, biochemical, luminescence; activation factor at 5 µM; Cytochrome P450 2C19 (Homo sapiens), P33261; recombinant CYP2C19, luciferin-H EGE luminescence; hits give high values; 0 = fully inhibited enzyme, 1 = untreated enzyme; 96,000 tested, under 10 active; AID 1025, 2008;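 active = activation factor of at least 2 at 5 µM in the primary screen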;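 also: 0 = wells with 2.5 mM tranylcypromine and 1 = vehicle-only wells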
CYP2C9 inh – blockers of cytochrome P450 2C9 activity – biochemical, luminescence, ADME assay, primary screen | P11712 | CYP2C9 Supersomes, luciferin-H conversion | inhibition, % at 5 µM | 96,000 tested, 20% active;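 active = blocking of liver enzyme CYP2C9 beyond about 50% at 5 µM, limit read from the data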
PLAP act – PLAP enzyme activators, biochemical, luminescence, HTS. Alkaline phosphatase, placental type (Homo sapiens), P05187. purified PLAP enzyme, luminescent substrate read-out; hits give high values. activation fold at 20 µM. 96,000 tested, 1.2% active. AID 696, 2007; in the data active = activation fold above about 2
CYP2C9 activ – human CYP2C9 activators, primary screen, biochemical, luminescence | activation factor at 5 µM | Cytochrome P450 2C9 (Homo sapiens), P11712 | AID 1024, 2008 | recombinant CYP2C9, luciferin-H conversion; hits give high values; factor 1 = untreated enzyme, 0 = blocked | 96,000 tested, 1.4% active;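 active = activation factor of 2 or more for CYP2C9 at a 5 µM dose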;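 also: 0 = sulfaphenazole-blocked wells and 1 = vehicle-only wells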
* = called active by the depositor. A selection: hits, their analogues and other compounds. The true share with any hit is near 31%.

SMILES	CYP2C19 inh	CYP2C19 act	CYP2C9 inh	PLAP act	CYP2C9 activ
C=CCN1C(=O)C(CC(=O)Nc2ccc(OC)cc2)N(Cc2ccco2)C1=S (configuration not stated)	96*	0	48	0.9	0.5
CC(=O)NCCCc1c[nH]c2ccc(Cl)cc12	80*	0.2	47	1.1	0.5
O=C(O)CCCCC1SCC2NC(=O)NC21 (configuration not stated)	-5	1.1	1	1	1
O=C(CSc1nc2ccccc2c(=O)n1NC(=O)c1ccccc1)c1ccc(Cl)cc1	46	0.5	78*	1.1	0.2
CCOC(=O)C1(P(=O)(c2ccc(Cl)cc2)c2ccc(Cl)cc2)CCC1	80*	0.2	29	1.4	0.7
CC(O)c1cccc(NC2=CC(=O)CC(C)(C)C2)c1 (configuration not stated)	29	0.7	21	0.9	0.8
O=C(Cn1nc(C(F)(F)F)c2c1CCCC2)NCCN1CCOCC1	64*	0.4	27	0.9	0.7
CC(C)NC(=O)Cn1c(SCC(=O)N2CCc3ccccc3C2)nc2ccccc21	30	0.7	40	0.9	0.6
COc1ccc(N2C(=O)C(Cl)=C(N3CCCC(C)C3)C2=O)cc1 (configuration not stated)	84*	0.2	85*	0.9	0.2
C=CCc1cccc2cc(C(=O)N(C)C)c(=O)oc12	18	0.8	-204	1.4	3*
O=C(c1ccc(CS(=O)(=O)c2ccc(Br)cc2)o1)N1CCOCC1	-4	1	-6	1.1	1.1
CC1=C(C)CC2C(=O)N(Cc3ccccc3)C(=O)C2C1 (configuration not stated)	30	0.7	18	0.8	0.8
O=C(COC(=O)c1cccnc1)c1ccc(Cl)cc1	60*	0.4	16	0.9	0.8
O=C(CN1CCN(CC(=O)Nc2ccccc2Cl)CC1)Nc1ccc2c(c1)OCCO2	91*	0.1	51*	1.3	0.5
Cc1csc2nc(CSc3nc4ccccc4o3)cn12	23	0.8	-15	0.9	1.2
COc1ccccc1OCC(=O)OCC(=O)NCCN1C(=O)CSC1=O	-12	1.1	-16	1.1	1.2
CCOc1cc(C(=O)N2CCN(c3ccc(C(C)=O)cc3)CC2)cc(OCC)c1OCC	4	1	17	1	0.8
Cc1nc2nc3c(cn2n1)C(=O)CC(C)(C)C3	8	0.9	-36	0.9	1.4
COC(=O)CCCCCNc1ccc(C(=O)OC)cc1N	84*	0.2	16	1.6	0.8
CN(C)S(=O)(=O)c1ccc(S(=O)(=O)N(CC(=O)Nc2ccccc2)CC2CCCO2)cc1 (configuration not stated)	21	0.8	90*	0.8	0.1
CCCCNS(=O)(=O)c1ccc(OC)c2ncccc12	20	0.8	-23	1.1	1.2
O=C(COc1cc(O)c2c(=O)cc(-c3ccccc3)oc2c1)c1ccccc1	32	0.7	59*	1	0.4
Clc1ccc(NC2(c3nnnn3C3CCCCC3)CCCCC2)cc1	1	1	-9	1	1.1
COC(=O)c1ccc(C(=O)OC)c(NC(=O)CCc2ccc(C)o2)c1	51*	0.5	37	1.1	0.6
Brc1ccc2ncnc(Nc3ccc(N4CCOCC4)cc3)c2c1	10	0.9	-8	0.9	1.1
SMILES	CYP2C19 inh	CYP2C19 act	CYP2C9 inh	PLAP act	CYP2C9 activ
CCOC(=O)c1[nH]c(C)c(CCC(=O)OC)c1C	45	0.6	11	1.1	0.9
CCC(=O)NCCc1nc2cc(NC(=O)c3ccccc3OC)ccc2n1C	-1	1	-8	1.6	1.1
O=C(CSCc1nc2ccccc2[nH]1)Nc1ccc2ccccc2c1	32	0.7	58*	0.9	0.4
COc1ccc(Cl)cc1NC(=O)CSc1nnc(COc2ccccc2)n1C	55*	0.5	-76	1.3	1.8
COc1ccc(C(=O)CSc2nc3ccccc3n2CC(=O)c2ccccc2)cc1	54*	0.5	76*	0.9	0.2
CC(=O)Nc1ccccc1-c1nc2ccccc2nc1OCC(=O)c1ccc(Br)cc1	10	0.9	58*	1.2	0.4
Cc1ccc(S(=O)(=O)NC2CCC(C(=O)O)CC2)cc1 (configuration not stated)	33	0.7	18	1.1	0.8
C/C(=N/NS(=O)(=O)c1ccc(Br)cc1)c1ccc(NC(=O)c2ccc(C)o2)cc1	50	0.5	98*	1.1	0
Cc1ccc(CS(=O)(=O)c2ccccc2-c2nnc(-c3ccc(Cl)cc3)o2)cc1	44	0.6	91*	1	0.1
Cc1ccc(OCC(=O)N2CCN(c3nnc(-c4ccc(C)cc4)c4ccccc34)CC2)cc1	88*	0.1	92*	1.8	0.1
CN(C)C(=O)N1CCCC(C(=O)NCCc2ccccc2)C1 (configuration not stated)	22	0.8	9	1.1	0.9
CCOC(=O)c1ccc(NC(=O)CSc2n[nH]c(-c3ccncc3)n2)cc1	48	0.5	96*	1.1	0
COc1ccc(Cl)cc1C(=O)NCCN(C)C	-6	1.1	-5	1	1.1
Cc1ccccc1Nc1nc(-c2sc(NC(=O)c3ccccc3)nc2C)cs1	55*	0.4	10	1.1	0.9
CNC(=O)CSc1nc(N)c2c3c(sc2n1)CCC3	3	1	12	0.8	0.9
COc1ccc(NS(=O)(=O)c2cccs2)c(OC)c1	55*	0.5	-68	1	1.7
CC(=O)NC(Cc1cc(C)ccc1C)C(=O)N1CCN(C(=O)Nc2ccc(C(C)=O)cc2)CC1 (configuration not stated)	13	0.9	-1	1.5	1
COc1ccccc1NC(=O)CN1CCN(CC(=O)Nc2ccc3c(c2)OCCO3)CC1	94*	0.1	9	0.8	0.9
Cc1ccc(C(=O)CC(=O)c2cc(Cl)ccc2O)cc1	4	1	19	0.7	0.8
Cc1ccccc1-n1c(SCC(=O)c2cc(C)n(C)c2C)nnc1-c1cccnc1	67*	0.3	62*	1.5	0.4
CCOc1ccc(C(=O)NCc2ccccn2)cc1	-17	1.2	-16	0.9	1.2
FC(F)(F)c1nc(N2CCN(c3ccccc3)CC2)nc2c1CCCCC2	50	0.5	-30	1	1.3
COc1ccccc1NC(=O)c1nnn(CC(=O)Nc2cccc(SC)c2)c1N	2	1	-53	1.2	1.5
CC(C)(C)C1CCC(C(=O)Nc2ccccc2)CC1 (configuration not stated)	14	0.9	32	1	0.7
COC(=O)c1cc(Oc2ccc(C(=O)OC)cc2N)cc(C(=O)OC)c1	38	0.6	35	1.1	0.7
O=C(COC(=O)CCN1C(=O)c2ccccc2C1=O)Nc1ccc(S(=O)(=O)N2CCCC2)cc1	54*	0.5	96*	1	0
